Values without a mark were called inactive. Some of the results follow. The source made the active and inactive calls. Unless noted, no stated cut-off is given here; in the data, active means inhibition above about 44%; inactive means the rest.
Legend:
[1] = target: Photoreceptor-specific nuclear receptor (Homo sapiens) (UniProt Q9Y5X4); assay: NR2E3 agonist confirmation in cells, cell-based, luminescence, CHO-S two-hybrid (AID 624378;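 active means average inhibition above a cutoff equal to the mean inhibition of all tested compounds plus one SD, cut at about 70% in these data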;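 further: 0% = DMSO in NR2E3 cells and 100% = DMSO in cells lacking NR2E3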); conditions: CHO-S mammalian two-hybrid NR2E3-NCOR, luciferase luminescence; at 3.98 µM; stronger effect = higher value
[2] = GAL4-VP16 reporter modulators, confirmation, counter-screen for NR2E3 agonist project, cell-based, luminescence, CHO-S, high throughput (AID 624379;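 active means mean inhibition above a cutoff equal to the average over all tested compounds plus one standard deviation, cut at about 70% in these data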;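 further: luciferase from a UAS reporter driven by GAL4-VP16 transactivation; 0% = DMSO with VP16-transfected cells and 100% = DMSO with cells lacking VP16; higher means less reporter light so more repression of VP16 activity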); conditions: CHO-S GAL4-VP16 luciferase reporter, at 3.98 µM, stronger effect = higher value
[3] = StAR promoter reporter inhibitors, counter-screen for LRH-1 inverse agonist project, cell-based, luminescence, high throughput (AID 651611; in the data active means inhibition above about 28%); conditions: StAR promoter luciferase reporter counterscreen, at 3.6 µM, stronger effect = higher value
[4] = target: Nuclear receptor subfamily 5 group A member 2 (Homo sapiens) (UniProt O00482); assay: LRH-1 (NR5A2) inverse agonists, retest, confirmation, cell-based, luminescence (AID 651613; in the data active means inhibition above about 42%;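 further: HEK293T cells co-transfected with LRH-1 and StAR promoter luciferase reporter; 0% = vehicle wells and 100% = parental cells lacking receptor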); conditions: cell-based LRH-1 luciferase reporter, inverse agonism; at 3.6 µM; stronger effect = higher value
[5] = target: Steroidogenic factor 1 (Homo sapiens) (UniProt Q13285); assay: SF1 (NR5A1) inverse agonists, counter-screen for LRH-1 inverse agonist project, cell-based, luminescence, high throughput (AID 651614); conditions: cell-based SF1 luciferase reporter, at 3.6 µM, stronger effect = higher value;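 further: cells cotransfected with StAR promoter reporter and SF1 expression vector; 0% = vehicle on cells with receptor and 100% = vehicle on cells lacking receptor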
[6] = VP16 transactivation reporter inhibitors, counter-screen for LRH-1 inverse agonist project, cell-based, luminescence, high throughput (AID 651615; in the data active means inhibition above about 33%); conditions: Gal4-VP16 luciferase reporter cells, at 3.6 µM, stronger effect = higher value
[7] = Gal4-VP16 luciferase reporter inhibitors, counter-screen for COUP-TFII antagonist project, cell-based, luminescence, HEK293 (AID 687007; in the data active means inhibition above about 13%); conditions: at 8.5 µM, stronger effect = higher value
[8] = target: COUP transcription factor 2 (Homo sapiens) (UniProt P24468); assay: NR2F2 transcriptional activity inhibitors, confirmation, cell-based, luciferase reporter, HEK293, triplicate (AID 687008;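 active means mean inhibition over three repeats above a set limit taken from the earlier primary screen, cut at about 38% in these data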;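 further: 100% = cells given the luciferase reporter alone without the COUP-TF2 vector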); conditions: HEK293 NGFI-A luciferase reporter, luminescence; at 8.5 µM; stronger effect = higher value
Chain of COUP transcription factor 2 (Homo sapiens) (P24468 whole entry, looked up): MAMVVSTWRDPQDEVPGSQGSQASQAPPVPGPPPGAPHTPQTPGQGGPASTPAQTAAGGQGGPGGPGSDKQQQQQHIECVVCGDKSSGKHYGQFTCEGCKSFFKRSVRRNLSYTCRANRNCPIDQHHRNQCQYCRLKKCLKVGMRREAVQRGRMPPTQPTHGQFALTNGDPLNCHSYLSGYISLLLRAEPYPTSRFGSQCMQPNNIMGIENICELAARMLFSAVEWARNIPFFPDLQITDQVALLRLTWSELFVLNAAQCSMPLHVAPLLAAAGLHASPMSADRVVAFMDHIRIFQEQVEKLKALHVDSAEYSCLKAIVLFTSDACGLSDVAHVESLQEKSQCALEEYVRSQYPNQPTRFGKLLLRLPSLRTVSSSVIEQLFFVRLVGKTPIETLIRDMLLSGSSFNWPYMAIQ

Chain of Photoreceptor-specific nuclear receptor (Homo sapiens) (Q9Y5X4 whole entry, looked up, the tested form may be a part): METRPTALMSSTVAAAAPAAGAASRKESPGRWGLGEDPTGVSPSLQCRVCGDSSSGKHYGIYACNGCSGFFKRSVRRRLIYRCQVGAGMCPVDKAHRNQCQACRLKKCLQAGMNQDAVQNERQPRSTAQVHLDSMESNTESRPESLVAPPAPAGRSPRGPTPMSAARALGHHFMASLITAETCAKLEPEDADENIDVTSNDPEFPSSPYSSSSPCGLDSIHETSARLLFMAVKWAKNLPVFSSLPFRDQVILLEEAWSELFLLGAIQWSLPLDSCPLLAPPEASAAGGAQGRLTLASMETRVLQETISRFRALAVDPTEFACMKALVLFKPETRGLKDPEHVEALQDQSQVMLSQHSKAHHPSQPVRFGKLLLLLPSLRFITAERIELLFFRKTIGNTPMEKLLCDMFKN
Chain of Steroidogenic factor 1 (Homo sapiens) (Q13285 whole entry, looked up, the tested form may be a part): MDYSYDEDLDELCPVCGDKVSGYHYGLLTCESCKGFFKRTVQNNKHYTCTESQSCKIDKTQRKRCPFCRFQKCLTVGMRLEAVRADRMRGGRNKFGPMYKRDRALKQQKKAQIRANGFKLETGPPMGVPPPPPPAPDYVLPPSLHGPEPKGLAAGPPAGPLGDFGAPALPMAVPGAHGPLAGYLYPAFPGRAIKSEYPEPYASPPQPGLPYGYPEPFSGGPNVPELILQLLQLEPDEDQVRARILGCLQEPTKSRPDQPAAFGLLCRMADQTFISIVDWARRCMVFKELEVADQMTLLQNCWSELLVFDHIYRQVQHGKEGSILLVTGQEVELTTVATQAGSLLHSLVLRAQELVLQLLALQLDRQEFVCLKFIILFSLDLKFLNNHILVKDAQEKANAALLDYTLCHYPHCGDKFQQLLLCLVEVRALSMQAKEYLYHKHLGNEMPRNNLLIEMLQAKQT
Chain of Nuclear receptor subfamily 5 group A member 2 (Homo sapiens) (O00482 whole entry, looked up): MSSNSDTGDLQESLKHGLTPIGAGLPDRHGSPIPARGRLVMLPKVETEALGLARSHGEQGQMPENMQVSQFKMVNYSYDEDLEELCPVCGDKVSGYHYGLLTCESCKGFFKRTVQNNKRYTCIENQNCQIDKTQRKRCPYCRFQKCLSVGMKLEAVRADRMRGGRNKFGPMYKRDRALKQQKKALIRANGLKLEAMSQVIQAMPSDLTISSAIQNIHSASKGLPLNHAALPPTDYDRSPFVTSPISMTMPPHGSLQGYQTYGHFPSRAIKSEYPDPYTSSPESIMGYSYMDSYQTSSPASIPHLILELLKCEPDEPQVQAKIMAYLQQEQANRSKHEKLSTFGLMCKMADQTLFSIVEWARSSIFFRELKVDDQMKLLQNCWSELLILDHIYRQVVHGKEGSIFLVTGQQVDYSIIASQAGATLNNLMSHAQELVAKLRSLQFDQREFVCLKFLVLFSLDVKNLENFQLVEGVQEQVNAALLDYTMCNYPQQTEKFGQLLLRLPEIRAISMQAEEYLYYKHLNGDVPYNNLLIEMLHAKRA

Question: For `Cc1nc2c(OCc3cccc(Cl)c3)cccn2c1N(C)CC1CC1`, which inhibition [1] is on record?
Answer: Its inhibition is 1.83%.

Question: What about the inhibition [2] of the same molecule?
Answer: Its inhibition is 19.3%.

Question: What does the source list for `COc1ccc(CNS(=O)(=O)c2ccc(-c3cnc(C4CC4)o3)cc2)cc1`?
Answer: inhibition [1]: 48.2%; inhibition [2]: 55.8%

Question: With `CCOc1ccc(S(=O)(=O)N2CCCCCC2)c2ccccc12` as the molecule, how does the inhibition [1] read?
Answer: The inhibition was 50.4%.

Question: And the inhibition [2]?
Answer: The inhibition was -4.92%.

Question: What does the source list for `CN(C(=O)CN1CCN(c2cc(-c3ccc(OCc4ccccc4)cc3)ncn2)CC1)c1ccccc1`?
Answer: inhibition [1]: 51.3%; inhibition [2]: 52.7%; inhibition [3]: 14.7%; inhibition [4]: 46.5% (active); inhibition [5]: 46.4% (active); inhibition [6]: 25.7%; inhibition [7]: 1.06%; inhibition [8]: 31.7%

Question: For `COc1ccc(-c2c(-c3ccccc3)c(C(=O)C(=O)NCCCN(C)C)n3ccc4cc(OC)c(OC)cc4c23)cc1OC`, which inhibition [3] is on record?
Answer: Its inhibition is 20.4%.

Question: And the inhibition [4]?
Answer: Its inhibition is 40.9%.

Question: And the inhibition [5]?
Answer: The inhibition was 32.1%.

Question: And the inhibition [6]?
Answer: The inhibition was 2.99%.

Question: What does the source list for `O=C(NCCCc1ccccc1)c1cc([N+](=O)[O-])ccc1Cl`?
Answer: inhibition [3]: 23.3%; inhibition [4]: 71% (active); inhibition [5]: 67.5% (active); inhibition [6]: -15.8%

Question: What does the source list for `COc1ccccc1-c1cc(NC(C)=O)c2ncc(-c3ccc(S(C)(=O)=O)cc3)n2c1`?
Answer: inhibition [3]: 23.8%; inhibition [4]: 49.3% (active); inhibition [5]: 48.6% (active); inhibition [6]: -21.1%

Question: For `Cn1c(Cc2cccc3ccccc23)nnc1SCC(=O)N1CCN(c2cccc(Cl)c2)CC1`, which inhibition [1] is on record?
Answer: The inhibition was 78.1% (active).

Question: And the inhibition [2]?
Answer: Its inhibition is 30.7%.

Question: And the inhibition [7]?
Answer: The inhibition was -7.02%.

Question: What about the inhibition [8] of the same molecule?
Answer: The inhibition was 30.3%.

Question: For `N#C[C@]1(S(=O)(=O)c2ccccc2)C[C@@H]2ON=C(c3cccc(Br)c3)[C@@H]2C1`, which inhibition [1] is on record?
Answer: The inhibition was 88.5% (active).

Question: What about the inhibition [2] of the same molecule?
Answer: The inhibition was 75.2% (active).

Question: And the inhibition [7]?
Answer: The inhibition was 2.59%.

Question: And the inhibition [8]?
Answer: The inhibition was 14.3%.

Question: Which results are given for `CC(=O)Nc1cccc(-c2cc(NC=O)c3ncc(-c4cccc(C(C)=O)c4)n3c2)c1`?
Answer: inhibition [3]: 29.1% (active); inhibition [4]: 57.6% (active); inhibition [5]: 53.2% (active); inhibition [6]: -34.5%

Question: What does the source list for `Cc1sc(NC(=S)NC(=O)CCc2ccccc2)c(C(N)=O)c1C`?
Answer: inhibition [3]: 54% (active); inhibition [4]: 35.5%; inhibition [5]: 38.1%; inhibition [6]: 11.8%

Question: Which results are given for `CC[n+]1c(/C=C/c2ccc(N(C)C)cc2)ccc2ccccc21`?
Answer: inhibition [3]: 71.9% (active); inhibition [4]: 103% (active); inhibition [5]: 86.6% (active); inhibition [6]: 85% (active)

Question: Which results are given for `COc1ccc(N2CC(C(=O)N/N=C/c3ccc(C)cc3)CC2=O)cc1` (configuration not stated)?
Answer: inhibition [3]: 40.7% (active); inhibition [4]: 40%; inhibition [5]: 29.4%; inhibition [6]: 19.5%

Question: Which results are given for `O=C(CCl)NCc1cc(-c2ccc(Cl)cc2)no1`?
Answer: inhibition [3]: 43.5% (active); inhibition [4]: 70.7% (active); inhibition [5]: 72.3% (active); inhibition [6]: -3.6%

Question: For `O=C(Cn1ncc(Cl)c(Cl)c1=O)Nc1ccc2c(c1)OCO2`, which inhibition [3] is on record?
Answer: The inhibition was -10.7%.

Question: And the inhibition [4]?
Answer: The inhibition was 38.1%.

Question: What about the inhibition [5] of the same molecule?
Answer: The inhibition was 47.4% (active).

Question: What about the inhibition [6] of the same molecule?
Answer: Its inhibition is -13.7%.

Question: What does the source list for `CCOc1ccc(CCNC(=O)COC(=O)c2cc([N+](=O)[O-])ccc2N2CCOCC2)cc1OCC`?
Answer: inhibition [3]: 9.91%; inhibition [4]: 58.4% (active); inhibition [5]: 56.6% (active); inhibition [6]: -11.1%

Question: Which inhibition [3] does the source give for `CN1c2ccccc2C(C)(C)C12C=Nc1c(cc(N3CCOCC3)c3ccccc13)O2` (configuration not stated) here?
Answer: The inhibition was 9%.

Question: And the inhibition [4]?
Answer: The inhibition was 19.1%.

Question: And the inhibition [5]?
Answer: Its inhibition is 21.1%.

Question: And the inhibition [6]?
Answer: Its inhibition is 4.98%.

Question: Which results are given for `O=C(c1ccoc1)N1CCN(c2cc(-c3ccco3)nc3cc(-c4ccccc4)nn23)CC1`?
Answer: inhibition [3]: 46.1% (active); inhibition [4]: 50.1% (active); inhibition [5]: 48% (active); inhibition [6]: 19.7%

Question: Which inhibition [1] does the source give for `CCOC(=O)N1CCN(C(=O)C2CCN(c3ncnc4c3sc3cccc(F)c34)CC2)CC1` here?
Answer: Its inhibition is 92% (active).

Question: And the inhibition [2]?
Answer: The inhibition was 70.3%.

Question: And the inhibition [7]?
Answer: The inhibition was -7.67%.

Question: What about the inhibition [8] of the same molecule?
Answer: The inhibition was 27.1%.

Question: Which inhibition [3] does the source give for `Cc1ccc2nc(-c3ccc(NS(C)(=O)=O)cc3)cc(-c3ccccc3)c2c1` here?
Answer: Its inhibition is 8.04%.

Question: And the inhibition [4]?
Answer: Its inhibition is 51.1% (active).

Question: What about the inhibition [5] of the same molecule?
Answer: Its inhibition is 51.8% (active).

Question: And the inhibition [6]?
Answer: Its inhibition is -2.14%.

Question: For `CC1CCCC(C)N1C(=O)COC(=O)CCC1CCCC1` (configuration not stated), which inhibition [3] is on record?
Answer: Its inhibition is 3.25%.

Question: What about the inhibition [4] of the same molecule?
Answer: Its inhibition is 51.2% (active).

Question: What about the inhibition [5] of the same molecule?
Answer: The inhibition was 52.9% (active).

Question: And the inhibition [6]?
Answer: The inhibition was 2.94%.

Question: With `COc1ccccc1CNc1nc(Nc2ccccc2Cl)c2sccc2n1` as the molecule, how does the inhibition [1] read?
Answer: The inhibition was 93.1% (active).

Question: And the inhibition [2]?
Answer: The inhibition was 86.4% (active).

Question: And the inhibition [7]?
Answer: Its inhibition is -3.83%.

Question: And the inhibition [8]?
Answer: Its inhibition is 29.8%.

Question: What does the source list for `COc1ccc(CC(=O)Nc2ccncc2Cl)cc1`?
Answer: inhibition [3]: 7.9%; inhibition [4]: 57.3% (active); inhibition [5]: 49.8% (active); inhibition [6]: 43% (active)

Question: For `CCC(=O)Nc1ccc(NC(=O)CSc2nc3cc4c(cc3cc2C)CCC4)cc1`, which inhibition [3] is on record?
Answer: The inhibition was 9.63%.

Question: And the inhibition [4]?
Answer: The inhibition was 56.4% (active).

Question: And the inhibition [5]?
Answer: The inhibition was 50.7% (active).

Question: What about the inhibition [6] of the same molecule?
Answer: Its inhibition is 0.93%.

Question: What does the source list for `COCCSc1ccccc1C(=O)NCc1ccc2c(c1)OCO2`?
Answer: inhibition [3]: 6.49%; inhibition [4]: 39.5%; inhibition [5]: 48.9% (active); inhibition [6]: 2.27%

Question: With `CC(=O)Nc1ccc(-c2c(C)cc3oc(=O)cc(-c4ccccc4)c3c2C)cc1` as the molecule, how does the inhibition [3] read?
Answer: The inhibition was 15.9%.

Question: And the inhibition [4]?
Answer: Its inhibition is 57.9% (active).

Question: What about the inhibition [5] of the same molecule?
Answer: Its inhibition is 58.9% (active).

Question: And the inhibition [6]?
Answer: Its inhibition is -2.96%.

Source: PubChem BioAssay
